Results filed as inconclusive are left out. Unmarked numbers belong to inactive results. Calls come from the whole dose curve; as a rule, active = well fitted curve in the direction sought with a large enough effect; inconclusive = small, poorly fitted or top-dose-only effect, or another doubt; inactive = no such curve, though single readings can be large; an effect the other way counts as inactive or inconclusive.
Experiment: qHTS of pediatric cancer cell lines to identify multiple opportunities for drug repurposing: Primary screen for U-2 OS cells (AID 1347096);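 note: plate controls were DMSO wells for no effect and bortezomib positive control wells for full effect; nearly all actives have a fitted effect of over 50% in size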
Conditions: U-2 OS viability, CellTiter-Glo luminescence, 48 h; series mostly up to 46 µM; activity change, negative = cytotoxic: at the top concentration
Summary of the method: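 Viability after 48 h compound treatment at 37C, 500-1,000 cells/well, read as ATP luminescence with CellTiter-Glo. Primary screens used 11-point (MIPE, 0.78 nM-46 µM) or 8-point (NPC, 0.59 nM-46 µM) final concentrations; follow-up screens used 11-point dilutions.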

Row | SMILES | activity change, negative = cytotoxic [%]
1 | O=C(O)Cn1cnnn1 | 9.14
2 | COc1cc(OC)nc(O[C@H](C(=O)O)C(OC)(c2ccccc2)c2ccccc2)n1 | -5.31
3 | CCCCCCCCCCCCCCCCCCN(C)C | -4.04
4 | C=C(C)C(=O)OCC(O)CO (stereo not drawn) | 1.46
5 | CNC(=O)c1c(I)c(NC(C)=O)c(I)c(C(=O)O)c1I | 8.03
6 | Cc1nc([N+](=O)[O-])cn1-c1ccc([N+](=O)[O-])cc1 | -6.88
7 | O=C(CCCCCCCCC#CI)Oc1ccccc1 | -4.25
8 | C=CC[N+]1([C@H]2C[C@H]3[C@@H]4CC[C@H]5C[C@H](OC(C)=O)[C@@H](N6CCCCC6)C[C@]5(C)[C@H]4CC[C@]3(C)[C@H]2OC(=O)CC)CCCCC1 | 16
9 | CO/N=C(/C(=O)N[C@@H]1C(=O)N2C(C(=O)[O-])=C(C[n+]3ccn4ncccc43)CS[C@H]12)c1nsc(N)n1 | 14.5
10 | C/C(=N\O)[C@@H](C)NCC(C)(C)CN[C@H](C)/C(C)=N/O | 6.74
11 | CNC[C@H](O)[C@@H](O)[C@H](O)[C@H](O)CO | 10.7
12 | COc1ccc(CCC(C)=O)cc1 | 4.1
13 | Cc1ccccc1C(=O)N1CC/C(=N\OS(=O)(=O)O)c2ccc(Cl)cc21 | 13.9
14 | CCn1ccc(NS(=O)(=O)c2ccc(N)cc2)nc1=O | 1.39
15 | O=C(O)/C=C(\CC(=O)O)C(=O)O | 11.3
16 | [O-][n+]1cccc(/C(Cl)=N/OC[C@@H](O)CN2CCCCC2)c1 | 2.7
17 | CC1CC(=O)NN=C1c1ccc(NCC(C)(C)NCC(O)COc2cc(Cl)ccc2C#N)cc1 (stereo not drawn) | 2

Experiment: qHTS of pediatric cancer cell lines to identify multiple opportunities for drug repurposing: Primary screen for Saos-2 cells (AID 1347097); note: % is set by controls: 0 for no effect and ±100 for the full control effect; nearly all actives have a fitted effect of over 40% in size
Conditions: Saos-2 viability, CellTiter-Glo ATP luminescence, 48 h; series mostly up to 46 µM; activity change, negative = cytotoxic: at the top concentration
Summary of the method: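 500-1,000 cells/well; 5 h pre-incubation 37 °C/5% CO2; compound pinned; 48 h; CellTiter-Glo, 15 min RT; luminescence. MIPE 11-pt from 0.78 nM, NPC 8-pt from 0.59 nM final. Bortezomib 2.3 µM final as positive control.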

Row | SMILES | activity change, negative = cytotoxic
18 | Cn1c(=O)c2c(ncn2CC(=O)O)n(C)c1=O | -12%
19 | O=[N+]([O-])c1nccn1CO[C@@H](CO)[C@H](O)CO | 13.7%
20 | CC(=O)OCC(=O)Nc1cc(C#N)cc(NC(=O)COC(C)=O)c1Cl | 1.91%
21 | CC1(C)O[C@@H]2C[C@H]3[C@@H]4C[C@H](F)C5=CC(=O)C=C[C@]5(C)[C@@]4(F)[C@@H](O)C[C@]3(C)[C@]2(C(=O)CO)O1 | -12.4%
22 | CCCC(=O)Nc1ccc(O)c(C(C)=O)c1 | 12.2%
23 | O=[N+]([O-])c1cncn1CCN1CCOCC1 | 42.7%
24 | CCOc1ncc(F)c(=O)[nH]1 | 23.9%
25 | CCc1cc(S(=O)(=O)O)c2cc(C(C)C)cccc1-2 | -7.43%
26 | Cc1ccccc1N1CCN(CCc2nnc3n2CCCC3)CC1 | 5.45%
27 | CN1C(=O)c2ccccc2C1=O | -27.8% [at 92.7 µM]
28 | Nc1nnnn1-c1ccccc1 | 1.9%
29 | CCOC(=O)c1ccc(NC(=O)CN2CCCCC2)cc1 | -9.16%
30 | Brc1ccccc1-c1ccccc1 | -18.7% [at 92.7 µM]
31 | CCNC(=O)NCCCOc1cccc(CN2CCCCC2)c1 | -28.7%
32 | CO/N=C(/C(=O)N[C@@H]1C(=O)N2C(C(=O)OCOC(=O)C(C)(C)C)=C(C)CS[C@H]12)c1csc(N)n1 | 18.6%
33 | Cc1c(N)cccc1C(F)(F)F | 15.9%
34 | OC[C@]1(O)OC[C@@H](O)[C@H](O)[C@@H]1O | -1.66%
35 | COC(=O)c1cc(Cl)ccc1OC | -24.2%
36 | CCCc1ncc(C(=O)O)s1 | 8.68%

Row | SMILES | activity change, negative = cytotoxic
37 | CCOc1ccc(NS(=O)(=O)c2ccc(N)cc2)nn1 | -0.415%
38 | CCCc1c2oc(C(=O)O)cc(=O)c2cc2c(=O)cc(C(=O)O)n(CC)c12 | -28.2%
39 | O=C(O)Cn1cnnn1 | 25.1%
40 | COc1cc(OC)nc(O[C@H](C(=O)O)C(OC)(c2ccccc2)c2ccccc2)n1 | -24.5%
41 | CCCCCCCCCCCCCCCCCCN(C)C | -15.2%
42 | C=C(C)C(=O)OCC(O)CO (stereo not drawn) | -28.1%
43 | CNC(=O)c1c(I)c(NC(C)=O)c(I)c(C(=O)O)c1I | 30.1%
44 | Cc1nc([N+](=O)[O-])cn1-c1ccc([N+](=O)[O-])cc1 | 26.3%
45 | O=C(CCCCCCCCC#CI)Oc1ccccc1 | -29.4%
46 | C=CC[N+]1([C@H]2C[C@H]3[C@@H]4CC[C@H]5C[C@H](OC(C)=O)[C@@H](N6CCCCC6)C[C@]5(C)[C@H]4CC[C@]3(C)[C@H]2OC(=O)CC)CCCCC1 | 18.4%
47 | CO/N=C(/C(=O)N[C@@H]1C(=O)N2C(C(=O)[O-])=C(C[n+]3ccn4ncccc43)CS[C@H]12)c1nsc(N)n1 | 22.4%
48 | C/C(=N\O)[C@@H](C)NCC(C)(C)CN[C@H](C)/C(C)=N/O | -3.95%
49 | CNC[C@H](O)[C@@H](O)[C@H](O)[C@H](O)CO | -0.147%
50 | COc1ccc(CCC(C)=O)cc1 | -29.1%
51 | Cc1ccccc1C(=O)N1CC/C(=N\OS(=O)(=O)O)c2ccc(Cl)cc21 | -17%
52 | CCn1ccc(NS(=O)(=O)c2ccc(N)cc2)nc1=O | -4.91%
53 | O=C(O)/C=C(\CC(=O)O)C(=O)O | 10.7%
54 | [O-][n+]1cccc(/C(Cl)=N/OC[C@@H](O)CN2CCCCC2)c1 | 17.4%
55 | CC1CC(=O)NN=C1c1ccc(NCC(C)(C)NCC(O)COc2cc(Cl)ccc2C#N)cc1 (stereo not drawn) | -18.5%

Experiment: qHTS of pediatric cancer cell lines to identify multiple opportunities for drug repurposing: Primary screen for SK-N-SH cells (AID 1347098);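 note: DMSO served as neutral control and bortezomib at 2.3 µM as positive control; % is set by controls: 0 for no effect and ±100 for the full control effect; nearly all actives have a fitted effect of over 65% in size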
Conditions: SK-N-SH viability, CellTiter-Glo luminescence, 48 h; series mostly up to 57 µM; activity change, negative = cytotoxic: at the top concentration
Summary of the method: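 Cells (500-1,000/well) rested 5 h, then received compounds for 48 h; metabolically active cells were measured by CellTiter-Glo luminescence. Final concentrations spanned up to 46 µM (MIPE, 11-point) or 0.59 nM-46 µM (NPC, 8-point) in primary screens, 11-point in follow-ups.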

Row | SMILES | activity change, negative = cytotoxic
56 | Cn1c(=O)c2c(ncn2CC(=O)O)n(C)c1=O | 2.1%
57 | O=[N+]([O-])c1nccn1CO[C@@H](CO)[C@H](O)CO | 8.44%
58 | CC(=O)OCC(=O)Nc1cc(C#N)cc(NC(=O)COC(C)=O)c1Cl | -16.7%
59 | CC1(C)O[C@@H]2C[C@H]3[C@@H]4C[C@H](F)C5=CC(=O)C=C[C@]5(C)[C@@]4(F)[C@@H](O)C[C@]3(C)[C@]2(C(=O)CO)O1 | 9.09%
60 | CCCC(=O)Nc1ccc(O)c(C(C)=O)c1 | -6.59%
61 | O=[N+]([O-])c1cncn1CCN1CCOCC1 | -9.44%
62 | CCOc1ncc(F)c(=O)[nH]1 | -15.2%
63 | CCc1cc(S(=O)(=O)O)c2cc(C(C)C)cccc1-2 | -3.19%
64 | Cc1ccccc1N1CCN(CCc2nnc3n2CCCC3)CC1 | 1.09%
65 | CN1C(=O)c2ccccc2C1=O | 11.7% [at 115 µM]
66 | Nc1nnnn1-c1ccccc1 | -8.01%
67 | CCOC(=O)c1ccc(NC(=O)CN2CCCCC2)cc1 | 24.5%
68 | Brc1ccccc1-c1ccccc1 | 15.3% [at 115 µM]
69 | CCNC(=O)NCCCOc1cccc(CN2CCCCC2)c1 | 3.03%
70 | CO/N=C(/C(=O)N[C@@H]1C(=O)N2C(C(=O)OCOC(=O)C(C)(C)C)=C(C)CS[C@H]12)c1csc(N)n1 | -14.5%
71 | Cc1c(N)cccc1C(F)(F)F | -3.39%
72 | OC[C@]1(O)OC[C@@H](O)[C@H](O)[C@@H]1O | 0.305%
73 | COC(=O)c1cc(Cl)ccc1OC | 8.06%
74 | CCCc1ncc(C(=O)O)s1 | -1.39%

Row | SMILES | activity change, negative = cytotoxic
75 | CCOc1ccc(NS(=O)(=O)c2ccc(N)cc2)nn1 | -7.63%
76 | CCCc1c2oc(C(=O)O)cc(=O)c2cc2c(=O)cc(C(=O)O)n(CC)c12 | -10.2%
77 | O=C(O)Cn1cnnn1 | -25.8%
78 | COc1cc(OC)nc(O[C@H](C(=O)O)C(OC)(c2ccccc2)c2ccccc2)n1 | -20%
79 | CCCCCCCCCCCCCCCCCCN(C)C | 11.8%
80 | C=C(C)C(=O)OCC(O)CO (stereo not drawn) | -5.35%
81 | CNC(=O)c1c(I)c(NC(C)=O)c(I)c(C(=O)O)c1I | 0.0756%
82 | Cc1nc([N+](=O)[O-])cn1-c1ccc([N+](=O)[O-])cc1 | 1.69%
83 | O=C(CCCCCCCCC#CI)Oc1ccccc1 | -6.7%
84 | C=CC[N+]1([C@H]2C[C@H]3[C@@H]4CC[C@H]5C[C@H](OC(C)=O)[C@@H](N6CCCCC6)C[C@]5(C)[C@H]4CC[C@]3(C)[C@H]2OC(=O)CC)CCCCC1 | -14%
85 | CO/N=C(/C(=O)N[C@@H]1C(=O)N2C(C(=O)[O-])=C(C[n+]3ccn4ncccc43)CS[C@H]12)c1nsc(N)n1 | -13.4%
86 | C/C(=N\O)[C@@H](C)NCC(C)(C)CN[C@H](C)/C(C)=N/O | -7.81%
87 | CNC[C@H](O)[C@@H](O)[C@H](O)[C@H](O)CO | -14.9%
88 | COc1ccc(CCC(C)=O)cc1 | 3.08%
89 | Cc1ccccc1C(=O)N1CC/C(=N\OS(=O)(=O)O)c2ccc(Cl)cc21 | 2.23%
90 | CCn1ccc(NS(=O)(=O)c2ccc(N)cc2)nc1=O | -3.66%
91 | O=C(O)/C=C(\CC(=O)O)C(=O)O | 8.33%
92 | [O-][n+]1cccc(/C(Cl)=N/OC[C@@H](O)CN2CCCCC2)c1 | -10.6%
93 | CC1CC(=O)NN=C1c1ccc(NCC(C)(C)NCC(O)COc2cc(Cl)ccc2C#N)cc1 (stereo not drawn) | -14.8%

Source: PubChem BioAssay (NCATS)
